From ChEMBL document CHEMBL1157539, “Thousands of chemical starting points for antimalarial lead identification” (Nature, 2010)

How the values were obtained:
Assay type in all cases: functional
Plasmodium falciparum [1] = test: GSK_TCMDC: Inhibition of Plasmodium falciparum 3D7 in whole red blood cells, using parasite LDH activity as an index of growth. Test compounds present at 2uM
Plasmodium falciparum [2] = test: GSK_TCMDC: Inhibition of Plasmodium falciparum Dd2 in whole red blood cells, using parasite LDH activity as an index of growth. Test compounds present at 2uM
HepG2 = test: GSK_TCMDC: Percent inhibition of human HepG2 cell line. Test compounds present at 10uM.

CO/C(=C\C=C\c1cc2cc(Cl)c(Cl)cc2[nH]1)C(=O)NCCCNC12CC3CC(CC(C3)C1)C2
Inhibition (Plasmodium falciparum [1]): 99% | Inhibition (Plasmodium falciparum [2]): 76% | Inhibition (HepG2): 29%

CCc1nc2c(cnn2CC)c(NC2CCOCC2)c1CNC(=O)N1CCOCC1
Inhibition (Plasmodium falciparum [1]): 98% | Inhibition (Plasmodium falciparum [2]): 48% | Inhibition (HepG2): 0%

Cc1ccc(NC(=O)NCCCCCN2CCC(c3c[nH]c4ccccc34)CC2)cc1I
Inhibition (Plasmodium falciparum [1]): 94% | Inhibition (Plasmodium falciparum [2]): 5% | Inhibition (HepG2): 96%

CN(C)CC1CCCN1Cc1ccccc1-c1cnn(C)c(=O)c1Oc1ccccc1F.O=C(O)C(F)(F)F (stereo not given)
Inhibition (Plasmodium falciparum [1]): 95% | Inhibition (Plasmodium falciparum [2]): 27% | Inhibition (HepG2): 18%

CC(Cc1ccc(CNC(=O)NCc2ccc(CC(C)NCCc3cccc(Cl)c3)cc2)cc1)NCCc1cccc(Cl)c1 (stereo not given)
Inhibition (Plasmodium falciparum [1]): 100% | Inhibition (Plasmodium falciparum [2]): 44% | Inhibition (HepG2): 100%

CCN1CCN(Cc2ccc3nc(-c4cc(C)n(Cc5cc(Cl)ccc5OCc5ccccc5)n4)[nH]c3c2)CC1.Cl
Inhibition (Plasmodium falciparum [1]): 100% | Inhibition (Plasmodium falciparum [2]): 97% | Inhibition (HepG2): 11%

Cc1cccc2nc(-c3ccc(-c4cccc(CN5CCCCC5)c4)s3)[nH]c12.O=C(O)C(F)(F)F
Inhibition (Plasmodium falciparum [1]): 100% | Inhibition (Plasmodium falciparum [2]): 92% | Inhibition (HepG2): 11%

CC(C)C[C@H]1C(=O)N[C@H](C2Cc3ccccc3C2)C(=O)N1[C@@H](C(=O)Nc1ccccc1OCc1ccccc1)c1ccc(F)cc1F
Inhibition (Plasmodium falciparum [1]): 90% | Inhibition (Plasmodium falciparum [2]): 67% | Inhibition (HepG2): 12%

COc1ccc(O)c(C(=O)c2cc(C#N)c(=O)n(-c3ccc(Oc4ccccc4)cc3)c2)c1
Inhibition (Plasmodium falciparum [1]): 97% | Inhibition (Plasmodium falciparum [2]): 20% | Inhibition (HepG2): 22%

Oc1ccc2ccccc2c1C=NNc1nc(=Nc2ccccc2)[nH]c(=Nc2ccccc2)[nH]1
Inhibition (Plasmodium falciparum [1]): 99% | Inhibition (Plasmodium falciparum [2]): 73% | Inhibition (HepG2): 55%
